# Compounds with a hit are over-represented: about 1.4% of the library has one in this group of screens.
# NFkB transloc inh: blocks IL-1B driven NFkB nuclear translocation in HUVEC cells. HUVEC IL-1B NFkB p65 nuclear translocation imaging. inhibition, % at 2 µM. actives 0.43% (n = 94,000);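 active = inhibition above about 30% together with a positive call from visual inspection of the well image, limit read from the data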;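 note: nuclear over cytoplasmic p65 intensity ratio measured by imaging; 0% = IL-1B stimulated DMSO wells and 100% = unstimulated DMSO wells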
# IL1B NFkB pot: enhances IL-1B driven NFkB nuclear translocation | HUVEC IL-1B NFkB p65 nuclear translocation imaging | activation, % at 2 µM | actives 0.3% (n = 94,000) | AID 819;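 active = activation above 40%, about the mean plus 3 SD, also judged a hit on visual image review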;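 note: percent activation is computed from the nuclear over cytoplasmic p65 intensity ratio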
# PTK2B oligo ant: antagonists of human Pyk2 oligomerization; Q14289; Q293 cells, Pyk2 FERM NanoBiT luminescence; stronger effect = lower value; z-score (the deposit names both 25 µM and 10 µM); actives 0.83% (n = 99,000); AID 1347419;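 active = Z-score of -3 or lower, scaled per plate to the spread of control and sample wells; inactive = z-score above -3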;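 note: negative z-score means lost luminescence so less FERM oligomerization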
# HUVEC tox IL1B: HUVEC cytotoxicity counter-screen, IL-1B stimulated | HUVEC cell count loss, Hoechst imaging | cell count reduction, % at 2 µM | actives 0.41% (n = 94,000) | AID 845;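 active = cell count reduction more than 3 SD above the screen-wide mean, cut at about 70% in these data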;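 note: normalized per plate to untreated control cells as the no-loss baseline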
# Phagocyt inh: inhibitors of macrophage phagocytosis. inhibition, % at 5 µM. actives 0.07% (n = 110,000). J774A.1 macrophage IgG-bead phagocytosis, imaging;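 active = inhibition above the mean of the plate negative controls plus 5 SD, cut at about 13% in these data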;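 note: phagocytic index as fraction of beads internalized from green versus red external bead signal; plate controls were DMSO negative control for no effect and cytochalasin-D positive control for full effect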
# * hit, by the source's call; . = no result shown; + = active, no number; [ ] = remark or other dose.
SMILES,NFkB transloc inh,IL1B NFkB pot,PTK2B oligo ant,HUVEC tox IL1B,Phagocyt inh
COc1ccc(N2CCN(C(CNC(=O)c3ccco3)c3cccnc3)CC2)cc1 (stereo not drawn),-40.4,40.4*,-1.88,-12.4,-0.7
COc1cc(OC)c(OC)cc1/C=N/N(C)c1ccccc1,-2.8,2.8,-1.02,-1.4,0.4
CS(=O)(=O)NN1C(=O)c2ccccc2NC1c1cc2ccccc2nc1Cl (stereo not drawn),.,.,.,.,-9.9
c1ccc(Cn2nnnc2C(c2ccccc2)N2CCN(c3nc4ccccc4s3)CC2)cc1 (stereo not drawn),6.6,-6.6,-4.06*,15.5,-0.7
O=C(O)c1ccc(-c2nc(-c3ccccc3)c(-c3ccccc3)[nH]2)cc1,.,.,.,.,0.1
O=C(c1cc2n(n1)C(C(F)(F)F)CC(c1ccco1)N2)N1CCc2ccccc2C1 (stereo not drawn),10.9,-10.9,-0.77,74.6*,1.1
CCN(CC)C(=O)Cn1cnc2sc(C(=O)Nc3cc(OC)c(OC)c(OC)c3)c(C)c2c1=O,-42.1,42.1*,0.27,-78.8,1.6
CC(CCc1ccccc1)NC(=O)c1cccnc1 (stereo not drawn),58.2*,-58.2,-0.03,1.3,0.5
O=C(NC(=S)Nc1cc(C(F)(F)F)ccc1Cl)c1ccccc1,78.9*,-78.9,-1.04,1.0,.
Cc1c(C(=O)N2CCN(Cc3ccc4c(c3)OCO4)CC2)cccc1[N+](=O)[O-],.,.,.,.,-5.9
CCSc1nc(N)c(C#N)c(-c2ccccc2Cl)c1C#N,6.5,-6.5,-3.73*,27.4,-0.4
COc1ccc(CN2CCN(C(=O)C3CC(=O)N(C4CCCCCC4)C3)CC2)c(OC)c1OC (stereo not drawn),13.0,-13.0,3.54,11.9,-0.6
CCOC(=O)CSc1nc(N)c(C#N)c(-c2ccc(OCC)cc2)c1C#N,-5.5,5.5,0.64,-0.4,1.9
CCOc1ccc(C(=O)N[C@H](C(=O)Nc2cccc(S(=O)(=O)N3CCCCC3)c2)C(C)C)cc1,.,.,.,.,-11.8
O=C(O)c1ccc(C(=O)O)c(C(=O)c2ccccc2)c1,19.4,-19.4,0.68,79.8*,-0.4
c1ccc(Cc2nnc3sc(-c4cccnc4)nn23)cc1,-12.2,12.2,-0.43,91.3*,0.4
NC(=O)C1(N2CCCCC2)CCN(C(=O)c2cccs2)CC1,-40.0,40.0*,.,7.6,-0.8
CC1(c2ccncc2)Nc2ccccc2-c2nc3ccccc3n21 (stereo not drawn),1.4,-1.4,-0.88,-2.6,-1.3
CC(C)(C)NC(=O)NC(=O)COC(=O)c1cc(=O)[nH]c2ccccc12,-11.7,11.7,-3.82*,21.0,-0.6
CNC(=O)CCCc1nc(-c2ccccc2Cl)no1,-65.2,65.2*,0.17,4.4,-0.4
Nc1nc(OCC(F)(F)F)cc(Oc2ccccc2F)n1,5.8,-5.8,-3.81*,0.8,-0.5
Cc1cc(C)cc(OCC(=O)Nc2ccc(N3CCCC3)cc2)c1,-5.8,5.8,-1.32,-5.2,0.4
O=C(c1cc(S(=O)(=O)N2CCCCC2)ccc1F)N1CCCCC1,-9.2,9.2,0.08,-20.2,1.1
CSc1nc2ccc3nc(NC(=O)c4cccs4)sc3c2s1,12.4,-12.4,-0.2,8.1,-0.7
O=C(CSCc1ccc(Br)cc1)N1CCOCC1,-42.0,42.0*,-0.4,-15.9,8.2
SMILES,NFkB transloc inh,IL1B NFkB pot,PTK2B oligo ant,HUVEC tox IL1B,Phagocyt inh
CCc1nnc(NC(=O)CSc2nnc(-c3ccccc3O)n2CC)s1,-11.2,11.2,-0.58,-14.4,-0.7
Cc1cc(C)n(-c2nc3ccccc3nc2N2CCN(C(=O)c3ccccc3)CC2)n1,-5.3,5.3,-1.29,-28.1,0.1
CN1CC=C2C(C#N)=C(N)C(C#N)(C#N)C(c3ccsc3)C2C1 (stereo not drawn),-9.7,9.7,-0.75,1.8,-0.8
Clc1ccc(-n2nnnc2CN2CCOCC2)cc1Cl,.,.,.,.,-8.0
Cc1ccc(C2CN(C)C3(C(=O)Nc4ccccc43)C23COc2ccccc2C3=O)cc1 (stereo not drawn),-4.3,4.3,-3.57*,18.9,.
O=C1N=C(N2CCCCC2)S/C1=C\c1cn[nH]c1-c1ccccc1,.,.,.,.,-5.0
CC(=O)C1=C(C)Nc2ncnn2C1c1ccccc1OCc1ccccc1 (stereo not drawn),-8.2,8.2,-3.08*,60.2,-2.5
O=C(Nc1nc2c(s1)CCCC2)c1cc(-c2ccc3c(c2)OCO3)nc2ccccc12,.,.,.,.,-7.5
O=C(NCc1cccs1)C1CC(c2ccccc2O)=NO1 (stereo not drawn),-3.0,3.0,0.8,32.1,-2.9
CCN(CC)C(=O)COc1cc(C)cc2oc(=O)cc(-c3ccccc3)c12,33.0*,-33.0,-1.28,4.7,.
Cc1ccc(OCC(=O)Nc2oc(-c3ccccc3)c(-c3ccccc3)c2C#N)cc1,-7.8,7.8,-1.31,-3.4,.
COc1cc(-c2c(C#N)c(N)nc(SCc3ccncc3)c2C#N)cc(OC)c1OC,-4.5,4.5,-4.07*,-21.0,-0.5
COc1cc(-c2c(C#N)c(N)nc3c2CCCC3)cc(OC)c1OC,10.7,-10.7,0.1,19.2,.
CC1CC(N(C(=O)c2ccccc2Cl)c2ccccc2)c2ccccc2N1 (stereo not drawn),-3.5,3.5,-3.65*,-22.6,0.2
N#Cc1c(N)nc(SCc2ccncc2)c(C#N)c1-c1cccs1,.,.,-3.86*,.,-0.8
COc1ccc(N2C(=O)CC(N3CCCC4CCCCC43)C2=O)cc1 (stereo not drawn),-9.3,9.3,0.14,-1.4,-0.5
CCn1c(SCC(=O)Nc2ccccc2C)nnc1-c1ccccc1O,-19.7,19.7,0.79,-21.3,-0.7
COc1ccc(Nc2nc(NCCO)nc(OC)n2)cc1,-8.3,8.2,1.56,-19.6,-0.6
CCCC(=O)C1=C(O)C(C(=O)OC)C(C)(C)CC1=NC(C)(C)C (stereo not drawn),45.0*,-45.0,0.05,7.8,0.2
C#CCn1c(S(=O)(=O)Cc2ccccc2Cl)nc(-c2ccccc2)c1-c1ccccc1,4.9,-4.9,-3.53*,-14.2,-0.5
Cn1c(C(C#N)C(=O)c2sc3ccccc3c2Cl)nc2ccccc21 (stereo not drawn),3.2,-3.2,-0.83,-1.7,-0.9
CSc1nc(N)nc(SCC(=O)CC(=O)OC(C)C)c1C#N,-29.2,29.2,-0.86,18.2,38.3*[artifact]
CCn1c(SCC(=O)Nc2cccc(NC(=O)c3cccs3)c2)nnc1-c1ccncc1,-41.5,41.5*,-0.36,-39.8,-3.0
NC(=O)C1(N2CCCCC2)CCN(C2CC(=O)N(CCc3ccccc3)C2=O)CC1 (stereo not drawn),5.4,-5.4,1.5,6.2,2.5
FC(F)Oc1ccc(NC(=S)NCc2ccccc2)cc1Cl,30.5*,-30.5,-1.69,-18.5,.
SMILES,NFkB transloc inh,IL1B NFkB pot,PTK2B oligo ant,HUVEC tox IL1B,Phagocyt inh
COC(=O)c1cc(COc2ccc3c4c(c(=O)oc3c2)CCCC4)c(C)o1,.,.,0.02,.,-0.7
O=C(Nc1ccc(F)cc1)c1ccccc1S(=O)(=O)c1ccccc1[N+](=O)[O-],.,.,.,.,-5.2
C=CCNc1nc(N)c(C(=O)c2ccc3c(c2)OCO3)s1,-19.0,19.0,0.2,-26.7,-0.5
Cc1cc(OCC(=O)N(C)C)c2c(-c3ccccc3)cc(=O)oc2c1,11.4,-11.4,.,5.1,.
CCOc1ccc(OCC)c(NC(=O)CSCC(=O)O)c1,0.0,0.0,0.02,-6.6,-0.3
O=C(OCc1cc2ccccc2[nH]c1=O)c1ccccn1,-4.7,4.7,-0.21,11.6,0.5
